# Assay outcomes (PubChem)
# Shown are actives, neighbours in structure and some others; about 4.6% of the full set was active somewhere.
# Bst PK mod = modulators of Bacillus stearothermophilus pyruvate kinase; purified pyruvate kinase, luminescence ATP production; ribose 5-phosphate activator present at AC10; Potency, µM; 51,000 tested, 1.2% active; AID 361; in the data active means potency below about 11 µM; inconclusive means mostly about 12 µM to 25 µM;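 the screen sought inhibitors and activators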;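 further: scaled between full activation by ribose 5 phosphate and full inhibition by luteolin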
# GBA activity = human lysosomal glucosylceramidase modulation; purified enzyme, resorufin glucoside fluorescence (screen aimed at inhibitors), 20 min; P04062; 48,000 tested, 1.1% active; Potency, µM; in the data active means potency below about 15 µM; inconclusive means mostly about 16 µM to 33 µM;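 further: the screen sought inhibitors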
#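 Normal human glucocerebrosidase (0.2 nM final) was assayed with resorufin β-D-glucopyranoside (30 uM final) in 50mM citric acid/KH2PO4, 10mM sodium taurocholate, 0.01% tween-20, pH 5.9. Compounds were titrated; fluorescence (Ex 548, Em 600) read after 20 min at RT.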
# USP2a inh = USP2a (human) protease inhibition; Potency, µM (doses to about 38.3 µM), for the others: at the highest dose activity change, negative = inhibition, usual class: inhibitors; 60,000 tested, 0.1% active; O75604; USP2a enzymatic assay, qHTS inhibition; further: nearly all actives have a fitted effect of over 60% in size
#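 USP2 core (20nM final) preincubated 30 min RT with compound, then Ub-PLA2 20nM and NBD C6-HPC 20uM final added; buffer 20mM Tris-HCl pH 8.0, 2mM CaCl2. Fluorescence Ex 460/Em 535 read at 0 and 2.5 h; normalized to NEM.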
# Tau filament bind = tau filament binding; 71,000 tested, 2% active; recombinant tau filaments, thioflavin S fluorescence, 15 h; filaments grown with octadecylsulfate alongside compound; AID 596; Potency, µM (titrated, usually from 57.1 µM), for the others: at the highest dose activity change, negative = inhibition;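 further: on the % scale 0 is the no-effect control and ±100 the full control effect; actives lower thioflavin S fluorescence by blocking filaments or displacing dye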
# Target sequence (P10636 whole entry, looked up): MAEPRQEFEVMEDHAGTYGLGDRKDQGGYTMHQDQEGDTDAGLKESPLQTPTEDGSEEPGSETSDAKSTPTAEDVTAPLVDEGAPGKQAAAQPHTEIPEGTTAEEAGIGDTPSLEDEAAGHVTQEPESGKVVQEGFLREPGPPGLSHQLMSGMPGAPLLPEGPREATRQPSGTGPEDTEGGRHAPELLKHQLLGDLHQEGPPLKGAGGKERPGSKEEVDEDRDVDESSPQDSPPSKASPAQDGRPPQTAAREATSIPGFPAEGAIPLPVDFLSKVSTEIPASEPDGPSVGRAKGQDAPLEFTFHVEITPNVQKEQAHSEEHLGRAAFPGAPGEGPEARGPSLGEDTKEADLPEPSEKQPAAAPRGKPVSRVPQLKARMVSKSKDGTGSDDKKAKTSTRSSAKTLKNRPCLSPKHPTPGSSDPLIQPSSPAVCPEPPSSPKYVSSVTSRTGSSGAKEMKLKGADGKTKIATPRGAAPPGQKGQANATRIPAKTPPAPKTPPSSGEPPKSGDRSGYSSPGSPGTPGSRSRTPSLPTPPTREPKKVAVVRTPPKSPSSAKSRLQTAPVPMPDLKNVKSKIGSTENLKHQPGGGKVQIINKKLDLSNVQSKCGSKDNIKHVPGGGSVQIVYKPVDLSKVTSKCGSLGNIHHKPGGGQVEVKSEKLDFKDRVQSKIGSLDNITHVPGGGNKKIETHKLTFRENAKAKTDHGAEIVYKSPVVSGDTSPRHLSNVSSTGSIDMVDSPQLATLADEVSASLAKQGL
#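 Recombinant tau protein (human, 1 uM final) plus 30 uM ODS in HEPES pH 7.4 with NaCl, DTT and thioflavine S. Compound present from the start; fluorescence at 510 nm after 15 h, 37 C.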
# 15-hLO inh = 15-hLO (ALOX15) enzyme inhibition; purified 15hLO-1, xylenol orange hydroperoxide absorbance; 74,000 tested, 1.4% active; Potency, µM (series often up to 57.1 µM), inactives show at the top dose activity change, negative = inhibition, actives largely listed as inhibitors; P16050; further: on the % scale 0 is the no-effect control and ±100 the full control effect; nearly all actives have a fitted effect of over 55% in size
#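 Purified human 15hLO-1 (40 nM) in 25 mM Hepes pH 7.5, 0.01% Triton X-100, preincubated 15 min RT with compound, then 50 uM arachidonic acid for 6 min. Hydroperoxide read by ferrous/xylenol orange, 30 min; 573/405 nm absorbance ratio gave progress.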
# Hsp90 Hop PPI = changes Hsp90-Hop TPR2A binding signal, up or down | AlphaScreen TPR2A-His6 binding biotin-Hsp90 C-terminal peptide | Potency, µM (titrated, usually from 57 µM), for inactives: top-dose activity change, negative = inhibition | 71,000 tested, 0.44% active; active means well fitted curve in either direction with a large enough effect; inconclusive means small, poorly fitted or top-dose-only effect, or another doubt; further: on the % scale 0 is the no-effect control and ±100 the full control effect
# * hit, by the source's call; i = inactive; ? = inconclusive; nt = no result given; [ ] = remark or other dose. Unless noted, the call rests on the fitted dose curve; in most records, active means well fitted curve in the direction sought with a large enough effect; inconclusive means small, poorly fitted or top-dose-only effect, or another doubt; inactive means no such curve, though single readings can be large; an effect the other way counts as inactive or inconclusive. Potency means the concentration at half of the fitted maximal effect.
SMILES,Bst PK mod,GBA activity,USP2a inh,Tau filament bind,15-hLO inh,Hsp90 Hop PPI
CN1/C(=N\O)c2cccc3cccc1c23,?,>76.9,-3.4%,332.7%,-13.1%,12.2%
Oc1cccc(O)c1O,nt,nt,nt,-3.8%,12.6µM*,-9.0%
COc1ccc(OCCSc2nnc(-c3ccccc3)n2N)cc1,>57,>76.9,-5.9%,-1.5%,12.6µM*,-12.5%
Cc1ccc(C)c(NC(=O)CCN2CCOCC2)c1,>57,>76.9,-8.2%,8.8%,4.7%,-3.0%
O=C1Nc2ccc(S(=O)(=O)N3CCCCCC3)c3cccc1c23,nt,nt,nt,25.1µM*,15.8µM*,7.3%
CC(C)(C)N=C1NC(=NC(C)(C)C)c2ccccc21,>57,?,-5.9%,2.51µM*,0.3%,-0.5%
CCCc1cc(N2CCN(c3ccccn3)CC2)n2nc(C)c(-c3ccccc3)c2n1,>57,nt,5.4%,-6.7%,9.0%,?
COc1ccc(N2CCN(C(c3cccc(OC)c3OC)c3nnnn3C3CCCC3)CC2)cc1 (stereo unspecified),>57,nt,nt,-25.8%,-1.7%,-22.7%
O=C(NC1CCCC1)c1ccc2nc(-c3ccco3)c(-c3ccco3)nc2c1,nt,>76.9,33.3%,-18.7%,10µM*,-24.4%
COc1ccc(CCn2c(-c3ccco3)nc3nc4ccccc4nc32)cc1,>57,>76.9,26.2%,12.6µM*,-5.5%,4.1%
Cc1c2ccccc2c(C)c2c1ccc1ccccc12,nt,nt,nt,5.1%,-12.1%,31.6µM*
CCC(=O)n1nc(-c2ccco2)nc1SCc1ccccc1,>11.4,>76.9,9.3%,-3.0%,-8.3%,-1.1%
CN(C)c1ccc(C(=S)N2CCN(c3ccccc3)CC2)cc1,>57,>76.9,6.9%,-3.3%,-1.4%,-16.3%
N=c1c(C(=O)NCc2ccccc2)cc2c(=O)n3ccccc3nc2n1CCCN1CCOCC1,>57,>76.9,5.1%,?,?,-8.3%
CN(C)c1ncc2nc(-c3ccc(F)cc3)c(=O)n(Cc3cccs3)c2n1,nt,nt,68.0%,-0.7%,-12.4%,-5.9%
CCCOc1ccc(C2c3c(oc4cc(C)c(C)cc4c3=O)C(=O)N2CCCN(C)C)cc1 (stereo unspecified),nt,nt,nt,?,-7.0%,-2.9%
Cc1ccc(-c2nnc3n2N=C(c2ccccc2)CS3)cc1,nt,nt,nt,30.8%,3.0%,-0.3%
Nc1ccc(-c2n[nH]c(=O)c3ccccc23)cc1N,>57,>76.9,13.6%,15.8µM*,?,-13.8%
Cc1ccc(-c2nc3nc4ccccc4nc3n2Cc2ccco2)cc1,i,>76.9,39.2%,15.8µM*,?,-0.7%
O=S(=O)(Nc1ccc(N2CCCCC2)cc1)c1cccs1,>57,>76.9,7.7%,?,-19.2%,-14.5%
Cc1ccc(NC(=O)CCn2cnc3ccccc3c2=O)cc1Cl,>57,6.51*,-2.2%,131.8%,-2.1%,-1.6%
c1ccc(Cn2c(-c3ccco3)nc3nc4ccccc4nc32)cc1,>57,>76.9,40.4%,7.94µM*,-17.8%,8.4%
Cc1nc(-c2ccccc2)cc(N2CCCC2)n1,nt,nt,1.9%[7.66 µM],8.3%[11.4 µM],0.0%[11.4 µM],-6.4%[11 µM]
Cc1ccc(NCN2C(=O)C3C4C=CC(C4)C3C2=O)cc1 (stereo unspecified),nt,nt,-0.6%[7.66 µM],13.2%[11.4 µM],4.2%[11.4 µM],-3.0%[11 µM]
Cc1c(NC(=O)c2c(F)c(F)c(F)c(F)c2F)c(=O)n(-c2ccccc2)n1C,>57,>76.9,-3.5%,-1.6%,-3.7%,-2.3%
SMILES,Bst PK mod,GBA activity,USP2a inh,Tau filament bind,15-hLO inh,Hsp90 Hop PPI
O=C1C2C(C(=O)N1CC1CCCO1)C1C=CC2C12CC2 (stereo unspecified),nt,nt,2.5%[7.66 µM],-4.1%[11.4 µM],4.2%[11.4 µM],-3.3%[11 µM]
N#CC1=C(N)S[C@H](C(=O)C23CC4CC(CC(C4)C2)C3)[C@H]1c1ccncc1,>57,?,33.8%,-8.9%,12.6µM*,-16.1%
O=C(NCCc1c[nH]c2ccccc12)[C@H]1C[C@@H]1[C@H](NP(=O)(c1ccccc1)c1ccccc1)c1ccccc1,nt,nt,nt,12.0%,nt,-29.8%
N#CCCN1CCN(C(=S)c2ccc(-c3ccc(Cl)cc3)o2)CC1,?,>76.9,25.9%,25.1µM*,-21.1%,?
CCN1C(=O)c2cccc3c(S(=O)(=O)Nc4ccccc4OC)ccc1c23,>57,>76.9,24.8%,20µM*,-19.3%,1.6%
CCOC(=O)CC1=CC(C)(CC(=O)OCC)C(C#N)(C#N)C(N)=C1C#N (stereo unspecified),>57,4.84*,nt,-2.6%,-3.5%,-2.1%
COc1ccc(CCn2c(=N)c(C(=O)NCc3ccco3)cc3c(=O)n4ccccc4nc32)cc1,>25.6,nt,nt,nt,nt,nt
CC(=O)n1c2ccccc2c2c1c1ccccc1n2C,nt,nt,7.3%,30.7%,4.8%,-1.7%
Cc1ccccc1-c1cncnc1N1CCN(C)CC1,nt,nt,4.1%,0.4%,6.7%,-5.5%
